Measured values taken from paper PMC7826789 (International Journal of Molecular Sciences, 2021).

Experiments:
Details in all cases: Compound Concentration (nM):1000
[1] = system: MET(Y1235D)
[2] = system: MET
[3] = system: T1, MINK
T1 construct: gene MINK1

[4] = system: T2, MKK7
T2 construct: gene MAP2K7

[5] = system: MKNK1
[6] = system: MKNK2
[7] = system: T3, MLCK
T3 construct: gene MYLK3

[8] = system: T4, MLK1
T4 construct: gene MAP3K9

[9] = system: T5, MLK2
T5 construct: gene MAP3K10

[10] = system: T6, MLK3
T6 construct: gene MAP3K11
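Also: KINOMEscan scanMAX binding as percent activity remaining versus control; lower means stronger binding.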

Compound	Percent Control [1] [%]	Percent Control [2] [%]	Percent Control [3] [%]	Percent Control [4] [%]	Percent Control [5] [%]	Percent Control [6] [%]	Percent Control [7] [%]	Percent Control [8] [%]	Percent Control [9] [%]	Percent Control [10] [%]
NS(=O)(=O)c1ccc(N/N=C2\C(=O)Nc3ccc(-c4cnco4)cc32)cc1 [GW276655]	100	94	3.8	93	93	71	19	73	64	96
C[C@@H](Oc1cc(-n2cnc3ccc(OC4CCN(C)CC4)cc32)sc1C(N)=O)c1ccccc1Cl [GSK579289A]	98	58	75	78	71	60	72	39	86	100
COc1ccc2cc(-c3c(-c4ccncc4)nc(-c4ccc(S(C)(=O)=O)cc4C)n3C)ccc2c1 [SB-633825]	100	80	43	89	66	73	90	63	79	82
COc1cccc(-n2ncc3c(N/N=C/c4ccncc4)ncnc32)c1 [GW784752X]	94	91	67	100	47	59	98	100	73	100
Cc1cc(O)cc(C)c1/C=C/c1cncc(C(N)=O)c1 [GW435821X]	100	100	87	100	69	31	100	100	56	100
Cl.O=C(Nc1ccc(Oc2ccc3[nH]c(NC(=O)c4ccccc4)nc3c2)cc1)Nc1cc(C(F)(F)F)ccc1F [GW709042A]	59	64	93	100	64	26	100	100	47	73
CN(C)CCNC(=O)Nc1ccc(N(C)c2ccnc(Nc3ccc(CS(C)(=O)=O)cc3)n2)cc1.Cl [GW830900A]	57	21	59	100	100	53	100	97	99	100
COc1cc2ncn(-c3cc(O[C@H](C)c4ccccc4Cl)c(C(N)=O)s3)c2cc1OC [GSK237701A]	71	78	55	97	73	77	97	64	95	92
COc1ccc2[nH]c3c4[nH]c5ccc(OC)cc5c4c4c(c3c2c1)C(=O)NC4=O [GW296115X]	76	78	1.7	88	92	54	16	2.2	83	5.6
COC(=O)Nc1nc2ccc(Oc3ccc(NC(=O)Nc4cc(C(F)(F)F)ccc4F)cc3)cc2s1.Cl [GW693917A]	6.6	33	79	97	45	31	99	97	85	100
Cl.c1ccc(Cc2nc3ccc(Nc4ncnc5ccccc45)cc3[nH]2)cc1 [GR269666A]	91	100	92	100	86	100	100	100	100	91
COc1cc(C)c(N(C)C(=O)CN(C)C)cc1Nc1nc(Nc2cccc(F)c2C(N)=O)c2cc[nH]c2n1 [GSK2219385]	99	65	86	97	75	98	78	55	100	100
O=C(Nc1n[nH]c2nc(-c3ccc(O)cc3)c(Br)cc12)C1CC1 [SB-725317]	100	100	42	100	49	90	67	100	100	100
CCS(=O)(=O)c1ccc(OC)c(Nc2ncc(-c3cccc(OC)c3)o2)c1 [GW580509X]	100	100	70	100	100	94	100	100	100	96
CN1CCN(C(=O)c2ccc(NC(=O)Nc3ccc(N(C)c4ccnc(Nc5ccc(CS(C)(=O)=O)cc5)n4)cc3)cc2)CC1.Cl [GW830263A]	4.4	8.8	18	95	65	4.2	86	86	82	91
COc1cc(/C=N/Nc2ncnc3[nH]ncc23)ccc1O [GW578748X]	83	100	39	100	78	38	90	66	51	43
C/C(Nc1ccc(S(N)(=O)=O)cc1)=C1/C(=O)Nc2ccccc21 [GW335962X]	100	72	2.8	91	74	100	69	77	75	98
COc1ccc2c(-c3ccnc(Nc4cccc(OC(F)(F)F)c4)n3)cnn2n1 [GW810372X]	100	100	93	100	73	100	100	100	74	100
O=C1Nc2ccc(C(=O)c3ccco3)cc2C1=Cc1cc(Cl)c(O)c(Cl)c1 [GW406108X]	100	67	13	78	72	89	100	97	100	95
COc1cccc(-c2c[nH]c3c(N/N=C/c4ccncc4)ncnc23)c1 [GW814408X]	75	64	33	100	57	30	95	61	76	73

Compound	Percent Control [1] [%]	Percent Control [2] [%]	Percent Control [3] [%]	Percent Control [4] [%]	Percent Control [5] [%]	Percent Control [6] [%]	Percent Control [7] [%]	Percent Control [8] [%]	Percent Control [9] [%]	Percent Control [10] [%]
CC1=C(C(=O)Nc2ccc3[nH]ncc3c2)C(c2ccc3ccccc3c2)CC(=O)N1 (stereo not drawn) [GSK270822A]	87	47	87	75	75	73	92	68	100	76
CCS(=O)(=O)c1ccc(OC)c(Nc2ncc(-c3cccc(F)c3)o2)c1 [GW621970X]	100	100	72	100	70	100	100	100	95	100
COc1ccc(COc2ccc(Cc3cnc(N)nc3N)cc2OC)cc1 [GW632580X]	100	95	85	80	76	100	100	85	53	90
Cl.O=C(O[C@H]1CN[C@H](C#Cc2cc3ncnc(Nc4ccc5c(cnn5Cc5ccccc5)c4)c3s2)C1)N1CCOCC1 [GSK200398A]	100	100	98	75	70	47	100	100	100	92
CN(C)c1cc2c(Nc3ccc4c(cnn4Cc4ccccc4)c3)ncnc2cn1 [GW282974X]	100	94	100	95	74	–	98	89	95	100
NS(=O)(=O)c1ccc(N/N=C2\C(=O)Nc3ccc(C(=O)NCCc4c[nH]cn4)cc32)cc1 [GW300660X]	100	100	43	100	100	100	100	100	100	100
Nc1ncnc2occ(-c3ccc(NC(=O)Nc4cc(C(F)(F)F)ccc4F)cc3)c12 [GW770249X]	60	89	52	100	55	3.9	88	66	18	54
Cl.O=S1CCN(Cc2ccc(-c3ccc4ncnc(Nc5ccc(OCc6ccccc6)c(F)c5)c4c3)o2)CC1 [GW576924A]	100	100	89	51	82	100	100	100	100	100
NS(=O)(=O)c1ccc(N/N=C2\C(=O)Nc3ccc(Cl)cc32)cc1 [GW280670X]	100	100	25	100	100	100	85	100	98	96
Cl.O=C(Nc1ccc(Oc2ccc3[nH]c(NC(=O)c4ccco4)nc3c2)cc1)Nc1cc(C(F)(F)F)ccc1F [GW683134A]	6.6	17	99	100	48	12	100	64	82	67
CC(C)COC(=O)c1ccc2c(c1)/C(=C/Nc1ccc(S(N)(=O)=O)cc1)C(=O)N2 [GW416981X]	94	100	37	100	100	100	100	100	96	100
COc1ccccc1-c1cc(/C=C2\C(=O)Nc3ncc(Br)cc32)cc(Br)c1O [GW442130X]	100	92	93	100	100	100	100	99	100	100
NS(=O)(=O)c1ccc(Nc2ncc(-c3ccccc3)o2)cc1 [GW572399X]	100	100	40	100	39	53	100	100	100	100
COc1cc(C=NNc2ncnc3c2cnn3-c2ccccc2)ccc1O [GW513184X]	57	36	48	100	100	50	98	48	83	50
CCn1c(-c2nonc2N)nc2c(C#CC(C)(C)O)nc(OCCNC)cc21.Cl [GSK949675]	100	97	100	100	98	100	100	100	100	100
CC1=C(C(=O)Nc2ccc3[nH]ncc3c2)C(c2ccc(Cl)c(Cl)c2)CC(=O)N1 (stereo not drawn) [GSK299115A]	97	97	69	90	81	66	99	70	86	97
COc1cc2ncnc(Nc3ccc4c(cnn4Cc4ccccc4)c3)c2cc1OC.Cl [GW282449A]	100	100	87	100	100	76	100	100	100	100
COc1cc(N2CCN(C(C)C)CC2)ccc1Nc1nc(Nc2ccc(F)cc2C(=O)NC[C@@H](O)CO)c2cc[nH]c2n1 [GSK1392956A]	100	100	80	100	61	97	96	100	100	100
NS(=O)(=O)c1ccc(N/N=C2\C(=O)Nc3ccc(C(=O)NCc4ccncc4)cc32)cc1 [GW300657X]	91	100	34	93	56	78	45	89	99	100
CCc1ccc(Oc2nccc(-c3c(-c4ccc(F)cc4)ncn3C3CCNCC3)n2)cc1 [SB-242719]	100	93	36	90	83	100	76	85	100	71
